Source: PubChem BioAssay AID485353 (National Center for Advancing Translational Sciences (NCATS), 2010)
The whole screen tested about 330,000 compounds, of which about 610 (0.18%) were called active. Where a call stands in place of a potency, no number is given. Inconclusive results (about 2%) are left out. The full list was thinned out, with actives kept by preference. Unmarked numbers belong to inactive results. The call rests on the fitted dose curve.

Assay: qHTS of Yeast-based Assay for SARS-CoV PLP; further: nearly all actives have a fitted effect of over 55% in size
Details: S. cerevisiae expressing SARS-CoV PLpro; Potency: growth rescue; series mostly up to 32.9 µM
Potency means the concentration at half of the fitted maximal effect.

Row | Compound | Potency | activity, positive = growth rescue
1 | CCOC(=O)N1CCN(C(=O)COC(=O)c2cccc(S(C)(=O)=O)c2)CC1 | inactive | 
2 | CCc1nccn1CCC(=O)N1CCCC(N2CCN(c3ccccc3F)CC2)C1 (configuration not stated) | inactive | 
3 | CN(CC(=O)Nc1ccc(S(=O)(=O)N2CCCC2)cc1)Cc1ccc(Cl)c(Cl)c1 | inactive | 
4 | COc1ccc(CNC(=O)C(=O)NCC2OCCN2C(=O)c2ccc(OC)cc2)cc1 (configuration not stated) | inactive | 
5 | C=CCNC(=O)/C(=C\c1cccc([N+](=O)[O-])c1)NC(=O)c1ccccc1 | inactive | 
6 | Cn1c(=O)c2c(SCC(=O)N3CCOCC3)nc(C3CC3)nc2n(C)c1=O | inactive | 
7 | Cc1nc2ccccc2n1C(=O)N1CCOCC1 | inactive | 
8 | c1ccc2cc3c(NCCN4CCOCC4)ccnc3cc2c1 | inactive | 
9 | CCOC(=O)c1nn(-c2ccccc2F)c2nc(Nc3ccccc3)cc(=O)n12 | inactive | 
10 | COC(=O)CCC(=O)N1CCCC(CO)(Cc2ccccc2)C1 (configuration not stated) | inactive | 
11 | CCN(CC)c1ccc(/C=N/Nc2nc(C)cc(C)n2)c(O)c1 | 5.01 µM (active) | 
12 | CCCC[C@]12Cc3cc(OC)c(OC)cc3C(O1)C1=C(CC3(CCCCC3)OC1=O)O2 |  | 5.12% [at 6.58 µM]
13 | COc1ccc(NC(=O)C2CCC(CNS(=O)(=O)c3csc(C(N)=O)c3)CC2)cc1OC (configuration not stated) | inactive | 
14 | CC1CN(S(=O)(=O)c2ccccc2)C(C)CN1S(=O)(=O)c1ccccc1 (configuration not stated) | inactive | 
15 | S=c1[nH]c(-c2cccs2)cn1-c1ccccc1 | 11.2 µM (active) | 
16 | COc1ccc(Cl)cc1NC(=O)CCS(=O)(=O)c1cc2c(cc1C)NC(=O)CO2 | inactive | 
17 | Fc1ccc(CNCc2ccc(Br)cc2)cc1 | inactive | 
18 | Cc1ccc(S(=O)Cc2ccc(C(=O)N3CCN(C4CCCCC4)CC3)o2)cc1 (configuration not stated) | inactive | 
19 | COc1ccc(Br)cc1/C=N/NC(=O)c1cccc(S(=O)(=O)N2CCOCC2)c1 | inactive | 
20 | Cc1ccc(SCC(=O)c2sc(-c3ccccc3)nc2C)cc1 | 3.55 µM (active) | 
21 | CCCCN(CC(=O)Nc1cccc(S(=O)(=O)N2CCCC2)c1)Cc1nc2ccccc2c(=O)[nH]1 | inactive | 
22 | COc1cc(C2C(C(=O)OCCC#N)=C(C)NC3=C2S(=O)(=O)c2ccccc23)cc(OC)c1OC (configuration not stated) | inactive | 
23 | O=C(CCN1C(=O)C2C3C=CC(C3)C2C1=O)Oc1ccc2ccccc2c1 (configuration not stated) | inactive | 
24 | Cc1ccc(S(=O)(=O)n2cccc2CO)cc1 | inactive | 
25 | COC(=O)C1(C)NC(c2ccc(C)cc2)C2C(=O)N(c3ccc(F)cc3)C(=O)C21 (configuration not stated) | inactive | 
26 | CCC(C)NC(=O)C1CCCN(C(=O)NC2CCCCC2)C1 (configuration not stated) | inactive | 

Row | Compound | Potency | activity, positive = growth rescue
27 | CCC(=O)Nc1nc(OC)cc(OC)n1 | inactive | 
28 | COc1ccc(NC(=O)Cn2cc(C(=O)c3ccncc3)c(=O)c3cc(C)ccc32)cc1Cl | inactive | 
29 | Cc1cccc(N2O[C@H]3C=CC2CCCC3)n1 | inactive | 
30 | Cc1ccc(SCc2c(C(=O)N/N=C/C3CC=CCC3)nnn2-c2nonc2N)cc1 (configuration not stated) | inactive | 
31 | CCCCc1ccc(NC(=O)CN2C(=O)NC(Cc3ccccc3)C2=O)cc1 (configuration not stated) | inactive | 
32 | O=c1oc2ccccc2cc1-c1cn(-c2ccccc2)c(=S)[nH]1 | inactive | 
33 | CCCCOc1ccc(NC(=O)[C@@H]2CCCN2C(=O)C2CCN(S(=O)(=O)c3ccc(C)cc3)CC2)cc1 | inactive | 
34 | CC(C)CCNC(=O)C1CCCN(S(=O)(=O)c2ccc(F)cc2)C1 (configuration not stated) | inactive | 
35 | CCc1ccccc1NC(=O)CN(C)S(=O)(=O)c1ccc2c(c1)c(=O)n(C)c(=O)n2C | inactive | 
36 | CC(C)N1CCC(=NNc2ccc([N+](=O)[O-])cc2S(=O)(=O)N2CCOCC2)CC1 | inactive | 
37 | CC(C#N)OC(=O)c1cccnc1SCC(=O)Nc1ccc2c(c1)OCO2 (configuration not stated) | inactive | 
38 | Cc1cc2ccccc2n2c(SCC(=O)N3CCN(C(=O)c4ccco4)CC3)nnc12 | inactive | 
39 | CCOC(=O)C1CCN(S(=O)(=O)c2c(C)noc2C)CC1 | inactive | 
40 | O=C(CC1CCCCC1)NCc1ccco1 | inactive | 
41 | CCOc1c(Nc2cccc(Cl)c2)c(=O)c1=O | inactive | 
42 | CCOc1cccc(-c2nnc(SCC(=O)NC3CC3)n2C)c1 | inactive | 
43 | Cc1cc(C(=O)N/N=C/c2cc([N+](=O)[O-])cc(C)c2O)n[nH]1 | 4.47 µM (active) | 
44 | CC(C)Cc1nnc(NC(=O)CCC(=O)Nc2ccc3cn[nH]c3c2)s1 | inactive | 
45 | N#Cc1ccc(C2=CC(=O)C[C@H](c3ccc(Cl)cc3)C2)cc1 | inactive | 
46 | CCOCCCNC(=O)C(NC(=O)c1ccc(=O)[nH]c1)c1ccc(Cl)cc1 (configuration not stated) | inactive | 
47 | CC1CCC(NC(=O)CN(C)S(=O)(=O)c2ccc3c(c2)c(=O)n(C)c(=O)n3C)CC1 (configuration not stated) | inactive | 
48 | CC1(C)CN=C(N2CCN(c3ncnc4sc5c(c34)CCCC5)CC2)S1 | inactive | 
49 | COc1ccc(N(CCC#N)S(=O)(=O)c2ccc(Cl)cc2)cc1 | inactive | 
50 | CCCN(CC1CC1)C(=S)NC(=O)c1ccccc1Br | inactive | 
51 | COc1ccc(C(C(=O)NC(C)(C)C)N(Cc2ccc(F)cc2)C(=O)CCC(=O)Nc2cc(C)on2)cc1 (configuration not stated) | inactive | 
52 | CCc1cccc2c(C#N)cn(CC(=O)N3CCOCC3)c12 | inactive | 

Row | Compound | Potency | activity, positive = growth rescue
53 | CCOC(=O)N1CCN(C(c2cccnc2)c2ccc3cccnc3c2O)CC1 (configuration not stated) | 11.2 µM (active) | 
54 | Cn1c(SCC(=O)NC2CCCCC2)nnc1-c1cc2ccccc2o1 | 10 µM (active) | 
55 | O=C(CSc1ncnc2c1cnn2CCc1ccccc1)Nc1ccc(F)cc1 | inactive | 
56 | CC[C@]12c3[nH]c4cc(CCC(=O)N(C)C)ccc4c3CCN1C(=O)[C@@H](CC(=O)NCCCN(C)C)C[C@@H]2C(=O)N1CCN(C(=O)c2ccco2)CC1 | inactive | 
57 | Cc1cc2c(cc1S(=O)(=O)CCC(=O)NCc1ccccc1)OCC(=O)N2 | inactive | 
58 | O=C(Nc1ccc(S(=O)(=O)N2CCCCC2)cc1)C1CC(=O)N(c2ccc(F)cc2)C1 (configuration not stated) | inactive | 
59 | COc1ccc(NC(=O)CN(C)C(=O)c2ccc(NC3CC3)c([N+](=O)[O-])c2)cc1 | inactive | 
60 | O=C(OCc1cn(-c2ccc(Cl)c(Cl)c2)nn1)c1ccccc1Cl | inactive | 
61 | COc1cccc(/C=N/NC(=O)c2[nH]nc3c2CCc2ccccc2-3)c1O | 6.31 µM (active) | 
62 | O=C(c1ccco1)N1CCN(CC(=O)N(C2CCCCC2)C2CCS(=O)(=O)C2)CC1 (configuration not stated) | inactive | 
63 | COc1ccccc1C(=O)NN1C(=O)C2C3C=CC(O3)C2C1=O (configuration not stated) | inactive | 
64 | S=c1[nH]nc(-c2cccs2)n1/N=C/c1cn(-c2ccccc2)nc1-c1ccc(Cl)cc1 | inactive | 
65 | CN(CC(=O)NCCN1CCOCC1)S(=O)(=O)c1ccc(F)cc1 | inactive | 
66 | COc1cccc(NC(=O)CN(C)C(C)C(=O)Nc2ccc(C#N)cc2)c1 (configuration not stated) | inactive | 
67 | COc1ccc(NC(=O)C(NC(C)=O)C(=O)NCc2ccccc2Cl)cc1 (configuration not stated) | inactive | 
68 | O=C(NN1C(=O)C2C(C1=O)C1C=CC2C12CC2)c1ccccc1Cl (configuration not stated) | inactive | 
69 | O=C(Cn1cc(/C=N/NC(=O)c2cccc(C(F)(F)F)c2)c2ccccc21)Nc1ccc(F)cc1 | inactive | 
70 | CC1CC(C)CN(C/C=C/c2ccccc2[N+](=O)[O-])C1 (configuration not stated) | inactive | 
71 | COc1ccc(C2N=C(N)N=C(N)N2c2ccccc2)cc1OC (configuration not stated) | inactive | 
72 | CCN(CC)c1ccc(/C=N/NC(=O)c2cnccn2)c(O)c1 | inactive | 
73 | CC1CN(C(=S)SCC(=O)c2ccccc2)CC(C)O1 (configuration not stated) | 10 µM (active) | 
74 | O=c1c(Cl)c(NCc2ccc(F)cc2Cl)cnn1C12CC3CC(CC(C3)C1)C2 | inactive | 
75 | CC(C)c1c(C(=O)N/N=C/c2ccccc2C(=O)O)nnn1-c1nonc1N | 5.01 µM (active) | 
76 | O=C(N/N=C/c1cc([N+](=O)[O-])ccc1O)/C(=C\c1cccs1)NC(=O)c1ccccc1 | 3.98 µM (active) | 
77 | CC1CN(C(=S)Nc2ccccc2F)CC(C)O1 (configuration not stated) | inactive | 
78 | S=C(NCC1COc2ccccc2O1)Nc1ccc(Br)cc1 (configuration not stated) | inactive | 

Row | Compound | Potency | activity, positive = growth rescue
79 | CC(C)/C=N/NC(=O)c1cc(Br)ccc1O | 10 µM (active) | 
80 | CCC1CCCCN1C(=O)CSc1nc2c(c(=O)n1C)SC(C)C2 (configuration not stated) | inactive | 
81 | CC(C)CNC(=O)C1CCCN(S(=O)(=O)c2ccc(-n3cnnn3)cc2)C1 (configuration not stated) | inactive | 
82 | O=C(Nc1ccc(C(=O)O)cc1)/C(=C/c1ccc([N+](=O)[O-])cc1)NC(=O)c1ccccc1 | inactive | 
83 | O=C(CSc1cccc2cccnc12)N/N=C/c1cccnc1 | inactive | 
84 | Nc1nonc1-n1nnc(C(=O)N/N=C/c2c[nH]c3ccccc23)c1-c1ccccc1 | inactive | 
85 | Cc1cc(OCCOc2cccc3cccnc23)c(C)cc1Cl | inactive | 
86 | O=C(NN1C(=O)C2CCCCC2C1=O)c1ccco1 (configuration not stated) | inactive | 
87 | Cc1nn2c(c1-c1ccccc1)N=C(c1ccco1)CC2c1ccccc1 (configuration not stated) | inactive | 
88 | CSc1nsc(SCC(=O)Nc2cc(C(=O)O)ccc2C)n1 | inactive | 
89 | CC(=O)c1cn(CCCCCCCCCCn2cc(C(C)=O)c(=O)[nH]c2=O)c(=O)[nH]c1=O | inactive | 
90 | CCN(CC)S(=O)(=O)c1ccc2nc(CSc3nnnn3-c3ccc(O)cc3)[nH]c2c1 | inactive | 
91 | Cc1cc(C)c[n+](-c2nc3ccccc3nc2[N-]S(=O)(=O)c2cccs2)c1 | 11.2 µM (active) | 
92 | CN(Cc1ccc2nsnc2c1)Cc1nc(Cc2cccc(F)c2)no1 | inactive | 
93 | Cc1cc2ccccn2c1C(=O)c1cccc(S(=O)(=O)N2CCOCC2)c1 | inactive | 
94 | CC(C#N)(NC(=O)CN1CCN(S(=O)(=O)c2cc(C(F)(F)F)ccc2Cl)CC1)C1CC1 (configuration not stated) | inactive | 
95 | Cc1[nH]n(-c2ccccc2)c(=O)c1/C=N/NC(=O)c1ccoc1C | 2.51 µM (active) | 
96 | CCOC(=O)c1c(/N=C/C2C(=O)CC(C)(C)CC2=O)sc(C)c1C | 3.16 µM (active) | 
97 | COc1cccc(NC(=O)c2ccccc2N(Cc2ccccc2)S(C)(=O)=O)c1 | inactive | 
98 | CCCCNS(=O)(=O)CCNCc1ccccc1OC | inactive | 
99 | CCc1cccc2c3c([nH]c12)C(CC)(CC(=O)O)OCC3 (configuration not stated) | 20 µM (active) | 
100 | CCc1cccc(NC(=O)COC(=O)c2cc(=O)c3ccccc3o2)c1 | inactive | 
101 | Cc1ccc(-n2[nH]c(C)c(/C=N/NC(=O)c3cccc([N+](=O)[O-])c3)c2=O)cc1C | 1.26 µM (active) | 
102 | O=C(CCl)N(Cc1cccc([N+](=O)[O-])c1)c1cccc(Cl)c1 | inactive | 
